In paper PMC12136788:
Positions count from the first letter of the chain named. Whole data set: some 24,000 sequences, median “enrichment r” near 0.99, cut for the highest 2% near 3.7. The entries come from a sample that favours the highest values as a whole.

B1: chr9:95013113:95013114:-_ENSG00000196305_ENST00000443024|hu_hu|hu_hu_hu_mus_False|68_98 (ssRNA)
RNA: GGGAGUUCUACAGUCCGACGAUCCUCAGUCAGAAAGGGUGUGUAGGGGGCCAUCAGUCUGCACAGAGAAAGCAGAACACUGAACAGUGUCUCCAGAGCCAUGACACAGUCUUCCACCCCACUCUCACCCUUUAACCUCCUCCUCAACAGAGGAUUGAGCAUCA
B2: 176631152_176631272_1200_CDS_ENSG00000165671_ENST00000439151|human|control|control (ssRNA)
RNA: GGGAGUUCUACAGUCCGACGAUCUUUCUGUUUCCCUCUUCUCCUAAGGACAGGUAGCUCUUCGAAUUGAUGUCUGCCUUCAAACAUGACGAUUGCUUUUCCAGCCACCCAGGCUCUCUCAGAAGGAUCUCCAAAAGCCUCCACCAACAGAGGAUUGAGCAUCA
B3: chr2:42509997:42509998:+_ENSG00000143924_ENST00000318522|hu_mus|hu_hu_hu_mus_True|38_108 (ssRNA)
RNA: GGGAGUUCUACAGUCCGACGAUCUCGCUGAGUUCUCUCCUCAUAAUUAAACAGGACUACCACUGAGGCGAUAAAAUAAACUAUCUCCCCUGUGGGAAGAAGGUAAACAUUCGCUCUACAGUCCUUUCCUCGAUAACCGUAUACCAACAGAGGAUUGAGCAUCA
B4: chr5:72798899:72798900:+_ENSG00000145741_ENST00000335895|hu_mus|motif|central (ssRNA)
RNA: GGGAGUUCUACAGUCCGACGAUCGGGUGCUUUUCCAUCCACAGAUUGUUUGGGCAGAGCUUCAGCCAGUCUCCUUAAACGGGUCAGGCUGUCUGCACCAAGCUGGUUGAGGAUGCUGGGAAGCAUUUCUGUCAGCUGCUUUGUCAACAGAGGAUUGAGCAUCA
B5: 160239608_160243617_1107_3pUTR_ENSG00000186432_ENST00000334256|human|control|control (ssRNA)
RNA: GGGAGUUCUACAGUCCGACGAUCAGGAACUAUUCCAGAGUCUAUUACCAUCUGUAUUUGUUCAUUGCCAGCAUCAGUAAGGUAAGAGAGGGCCCAGACUGUGUCUACCAGUAUAUUUACAUCUGUGUGAUGAAUUAAAACACACAACAGAGGAUUGAGCAUCA
B6: chrX:71099370:71099371:-_ENSMUSG00000031391_ENSMUST00000102871|mus_hu|FALSE|FALSE (ssRNA)
RNA: GGGAGUUCUACAGUCCGACGAUCUUUAUUUUUCCUGGGAUGGGUUCAUCAAAGCUAAUUGCUAUCAAUCCUAGAAACCACCUAGGGACUCAGACAUCUGCCUACACACUAGUGGCGUAAAGGGAAGGACAGGGGUACAAACUUCAACAGAGGAUUGAGCAUCA
B7: chr8:29927545:29927546:-_ENSG00000133872_ENST00000521265|hu_mus|FALSE|FALSE (ssRNA)
RNA: GGGAGUUCUACAGUCCGACGAUCAGAGGACUCGUAGCCUUCACAGCUCACCACAGUUUUGCCAAAUUUGUAUGCAAUAUCCAAGUCGGUCUUACAUUCCCACUGUACAUCGUAGCCAUCCCAGCCUUUGUUCUGGCACUGUAUCAACAGAGGAUUGAGCAUCA
B8: chr3:151883435:151883436:+_ENSMUSG00000028034_ENSMUST00000166984|mus_mus|motif|central (ssRNA)
RNA: GGGAGUUCUACAGUCCGACGAUCCAUUUCUCCAUUUCUUCCUAUUACAAUGCCAACAGCAAAUCUUGGAAUUGGGACAUCGGUCCCUUCAUUGCCUCCUAUUCUUGAGCCAUACUCAUUCCGCACUUCUCUGAAACCACCUUGCAACAGAGGAUUGAGCAUCA
B9: chr7:135832672:135832673:+_ENSMUSG00000042105_ENSMUST00000118605|mus_mus|FALSE|FALSE (ssRNA)
RNA: GGGAGUUCUACAGUCCGACGAUCCACGCCAAAAAUUCCAUCACGACACAAUUUUUACACACACACCAAAAAACAAAAAAAACAAAAAAAAAAAAAAAAAACCCAAAAAACAAAAAACCCUACAGUGUCACUUCCAUCCUGCCUCAACAGAGGAUUGAGCAUCA
B10: chr7:26237324:26237325:-_ENSG00000122566_ENST00000356674|hu_mus|FALSE|FALSE (ssRNA)
RNA: GGGAGUUCUACAGUCCGACGAUCCUCAUAGUAGUUUCUCAAACUUUCUUCUGUGGUUUCAAAGCUUAAGCCACCAAUAAAGAGCUUUCGGAACUGUUCCUUUUCUCUCUUUUUCCUCUCCAAAGGAACAGUUUCUAAAGUUUUCAACAGAGGAUUGAGCAUCA
B11: chr1:225611761:225611762:-_ENSG00000143815_ENST00000272163|hu_mus|hu_hu_hu_mus_True|38_98 (ssRNA)
RNA: GGGAGUUCUACAGUCCGACGAUCCCAGGCCAUCGGCCUCUUACCACUUCACCCUCAACAAACUUCCUACUUGGCAUUUUCUAAAAUUAGUCUGGCCCAGGUUCCGGGGGAACUCCAGCCACUCCAGGACAGUCACCAGCAGCCCAACAGAGGAUUGAGCAUCA
B12: chr1:225611761:225611762:-_ENSG00000143815_ENST00000272163|hu_mus|hu_hu_hu_mus_True|38_48 (ssRNA)
RNA: B11 RNA with U41G, G89A, U90C, G94C, C95G
B13: chr14:63839279:63839280:-_ENSG00000154001_ENST00000337537|hu_hu|FALSE|FALSE (ssRNA)
RNA: GGGAGUUCUACAGUCCGACGAUCUUAAAAGGAAAAAAGGAAAACAAGGAAAAAAAACCACCCCAAACCCCAAAAAACUCUAAACACUUAAAAAUGCCAAUAACAUCCAUACAUCCCUUUCCCAUCCCACCCUCAUCCCCACAACAACAGAGGAUUGAGCAUCA
B14: chr14:63839279:63839280:-_ENSG00000154001_ENST00000337537|hu_hu|motif|central (ssRNA)
RNA: B13 RNA with U80G, A81G
B15: chr1:66486067:66486068:+_ENSMUSG00000015222_ENSMUST00000077355|mus_hu|FALSE|FALSE (ssRNA)
RNA: GGGAGUUCUACAGUCCGACGAUCUUAUCCAGGUCCCAAAUGUUAAUAACUUAAUUGAAUCUUUCUUCCCAUUUAUACAAAAUAACACUUUAAAAAAACUUAUUUCUUACAUGCUCUUCCCUUCCUGCAAUCAGACUCCUUGGUCAACAGAGGAUUGAGCAUCA
B16: chr15:98568902:98568903:-_ENSMUSG00000051853_ENSMUST00000053183|mus_hu|FALSE|FALSE (ssRNA)
RNA: GGGAGUUCUACAGUCCGACGAUCGGCCAGGGAAAUGAAUACAUUUUUAAAUGAAAUAGAACCUCCAACACCCCCCCCACAACCACCACACACAAACACACCCACACCCAUAUACACACACACUCACACACACACACAGGCCUACAACAGAGGAUUGAGCAUCA
B17: chr5:131913501:131913502:-_ENSMUSG00000029673_ENSMUST00000160071|mus_mus|FALSE|FALSE (ssRNA)
RNA: GGGAGUUCUACAGUCCGACGAUCGUUCCAGUGCACAGAAUCCUUGGGAUUUUUUUUUUCUUUUUAGUUGUUGUCUUAAAAAAAAAAAAAUUAAAACGAAAGAAAGAAAACAAAACACCGCACACAUCUGGUGUCCACAAAAUCCAACAGAGGAUUGAGCAUCA
B18: 141912308_141912428_1497_3pUTR_ENSMUSG00000028273_ENSMUST00000029941|mouse|control|control (ssRNA)
RNA: GGGAGUUCUACAGUCCGACGAUCUUGGCACCGGCCACAUUCAGGAGCAAAGAACUUCUCAUAGCAUAGCUCACAGUACAGUGCUCCCUUCUCCUCUACAAAGCCUAUGUAGGCCAUUGUGUUUUUGCAAUGAGCACAGUUAAACAACAGAGGAUUGAGCAUCA
B19: chr11:51934471:51934472:+_ENSMUSG00000020349_ENSMUST00000020608|perfect_dup|motif|central (ssRNA)
RNA: GGGAGUUCUACAGUCCGACGAUCGAUUGCAGCUUGGUUACCACAACGAUAACAAUAGUUUGGAGCACUGAAAAUCGUUACGGCAUUCCGGUCAUGGCACCAGUUAUAUCCCUCCAUCACUAGCUGGUGAGCUCUAGACACCAACAACAGAGGAUUGAGCAUCA
B20: chr12:16048344:16048345:+_ENSG00000023734_ENST00000419869|hu_hu|hu_hu_hu_mus_True|38_68 (ssRNA)
RNA: GGGAGUUCUACAGUCCGACGAUCAGAUCGUCCAUAAGUAAUAACCAAAAUCUCUCCUUCAGGAAUAUAUUCCAUACUGCUAACAGACAUAUUAAAAUUUAGAGAUUUCACUUCUGUCAUUGUGGCAUGAUCCCAGAGCCGAACCAACAGAGGAUUGAGCAUCA
B21: chr1:115282395:115282396:-_ENSG00000009307_ENST00000339438|hu_hu|FALSE|FALSE (ssRNA)
RNA: GGGAGUUCUACAGUCCGACGAUCAUUAUACUGUGAACAGUGGAAGAAAAGUCUAGCUUGACGUUCUGAACACUGAAUAAAUCCGUAAGAGGUUAACAGUUUUUCAAUAACCCCAGUUUCACGCAGUGCUGCUGAAGUACCAUUCAACAGAGGAUUGAGCAUCA
B22: 35805507_35818940_561_CDS_ENSG00000108100_ENST00000265375|human|control|control (ssRNA)
RNA: GGGAGUUCUACAGUCCGACGAUCUUCAUCAAAAAUAUCUAAGAGCAUCCUUCCAUCUGGGUCCCUGUUUUUGAUGUGAUAAUAUAUUGCAAGAGCGACACAUUUAAUUGUAUACUUGAGGUUUGGUUGACUGACUGUGCUAUCCAACAGAGGAUUGAGCAUCA

What follows are binders tested against T1, UNK ZnF1-3 (human, UniProt Q9C0B0 31-174) (assay: nsRBNS (natural sequence RNA bind-n-seq); RBNS binding buffer (assumed for nsRBNS): 25 mM Tris pH 7.5, 150 mM KCl, 3 mM MgCl2, 0.01% Triton X-100, 500 ug/ml BSA, 20 U/ml SUPERase-In, 4 C; UNK is unkempt and MSI1 is Musashi-1; names of the RNAs are library labels; protein concentration not given here; high values mean tight binding).
T1 sequence: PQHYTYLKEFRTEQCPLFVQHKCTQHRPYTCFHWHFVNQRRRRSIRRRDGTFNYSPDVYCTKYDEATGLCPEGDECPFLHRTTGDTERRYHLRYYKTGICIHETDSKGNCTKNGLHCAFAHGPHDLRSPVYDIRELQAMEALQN

Binder	binding signal
B1	0.959 enrichment R
B2	0.923 enrichment R
B3	1.03 enrichment R
B4	0.508 enrichment R
B5	1.37 enrichment R
B6	0.995 enrichment R
B7	0.8 enrichment R
B8	0.909 enrichment R
B9	11.5 enrichment R
B10	0.272 enrichment R
B11	1.5 enrichment R
B12	1.33 enrichment R
B13	4.18 enrichment R
B14	3.96 enrichment R
B15	1.42 enrichment R
B16	3.59 enrichment R
B17	1.15 enrichment R
B18	0.923 enrichment R
B19	1.16 enrichment R
B20	1.04 enrichment R
B21	0.906 enrichment R
B22	2 enrichment R
